Drawing on ChEMBL document CHEMBL1961873, “Compounds: GSK PKIS; Assays: Nanosyn kinase panel” (2012), this text covers inhibition for eleven compounds.

As a reminder, the inhibition is the drop in the measured response relative to a control, in per cent.

Test [1] deals with Ribosomal protein S6 kinase alpha-6 (Homo sapiens) (UniProt Q9UK32). The conditions noted are these: at 1 µM.
The target of test [2] is T1, Serine/threonine-protein kinase Sgk1 (Homo sapiens) (UniProt O00141).
T1 sequence (whole entry): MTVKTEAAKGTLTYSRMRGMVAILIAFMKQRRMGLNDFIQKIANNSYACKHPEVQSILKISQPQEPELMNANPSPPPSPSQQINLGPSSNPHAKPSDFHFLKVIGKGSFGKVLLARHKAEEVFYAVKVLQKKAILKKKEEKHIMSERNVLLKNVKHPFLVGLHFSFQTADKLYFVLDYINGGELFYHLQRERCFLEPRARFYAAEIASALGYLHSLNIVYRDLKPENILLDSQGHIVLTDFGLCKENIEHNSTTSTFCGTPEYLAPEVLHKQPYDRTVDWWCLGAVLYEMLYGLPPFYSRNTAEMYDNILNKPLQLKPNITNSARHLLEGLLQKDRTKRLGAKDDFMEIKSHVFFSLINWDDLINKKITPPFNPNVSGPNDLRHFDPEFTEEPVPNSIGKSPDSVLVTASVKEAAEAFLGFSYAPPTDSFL
The conditions noted are these: at 0.1 µM.

In test [3] the target is T1, Serine/threonine-protein kinase Sgk1 (Homo sapiens). Conditions: at 1 µM.
In test [4] the target is T2, Serine/threonine-protein kinase Sgk2 (Homo sapiens) (UniProt Q9HBY8).
T2 sequence (whole entry): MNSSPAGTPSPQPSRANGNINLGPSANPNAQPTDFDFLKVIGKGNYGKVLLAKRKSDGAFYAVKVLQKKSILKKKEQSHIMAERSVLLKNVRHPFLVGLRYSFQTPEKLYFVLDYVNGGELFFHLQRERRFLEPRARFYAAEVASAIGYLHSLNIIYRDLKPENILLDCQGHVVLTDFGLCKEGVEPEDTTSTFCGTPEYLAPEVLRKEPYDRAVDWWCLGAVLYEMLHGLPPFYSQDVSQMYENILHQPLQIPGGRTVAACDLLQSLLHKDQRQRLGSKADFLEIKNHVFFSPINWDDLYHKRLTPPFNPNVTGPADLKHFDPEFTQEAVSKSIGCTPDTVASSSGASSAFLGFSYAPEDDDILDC
The conditions noted are these: at 0.1 µM.

Test [5] addresses T2, Serine/threonine-protein kinase Sgk2 (Homo sapiens). The conditions noted are these: at 1 µM.
Test [6] concerns the target T3, Serine/threonine-protein kinase Sgk3 (Homo sapiens) (UniProt Q96BR1).
T3 sequence (whole entry): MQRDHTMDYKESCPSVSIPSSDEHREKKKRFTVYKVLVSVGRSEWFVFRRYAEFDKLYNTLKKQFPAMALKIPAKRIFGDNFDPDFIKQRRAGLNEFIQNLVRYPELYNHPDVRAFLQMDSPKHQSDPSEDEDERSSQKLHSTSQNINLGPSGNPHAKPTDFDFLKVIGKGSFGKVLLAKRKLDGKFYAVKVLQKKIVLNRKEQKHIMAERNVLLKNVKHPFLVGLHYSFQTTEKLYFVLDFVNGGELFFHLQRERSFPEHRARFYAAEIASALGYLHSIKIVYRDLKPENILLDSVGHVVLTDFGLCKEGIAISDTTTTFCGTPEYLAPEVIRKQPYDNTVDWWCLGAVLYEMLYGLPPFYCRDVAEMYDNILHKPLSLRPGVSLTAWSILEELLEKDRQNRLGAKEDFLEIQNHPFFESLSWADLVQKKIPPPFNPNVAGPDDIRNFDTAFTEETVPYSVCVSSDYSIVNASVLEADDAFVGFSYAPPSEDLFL
The conditions noted are these: at 0.1 µM.

The target in test [7] is T3, Serine/threonine-protein kinase Sgk3 (Homo sapiens). The conditions noted are these: at 1 µM.
For test [8], the target named is 5'-AMP-activated protein kinase catalytic subunit alpha-1 (Homo sapiens) (UniProt Q13131). The conditions noted are these: at 0.1 µM.
Test [9] shares this target. The conditions noted are these: at 1 µM.
Test [10] addresses 5'-AMP-activated protein kinase catalytic subunit alpha-2 (Homo sapiens) (UniProt P54646). Conditions: at 0.1 µM.

5'-AMP-activated protein kinase catalytic subunit alpha-2 (Homo sapiens), sequence (P54646 whole entry, looked up): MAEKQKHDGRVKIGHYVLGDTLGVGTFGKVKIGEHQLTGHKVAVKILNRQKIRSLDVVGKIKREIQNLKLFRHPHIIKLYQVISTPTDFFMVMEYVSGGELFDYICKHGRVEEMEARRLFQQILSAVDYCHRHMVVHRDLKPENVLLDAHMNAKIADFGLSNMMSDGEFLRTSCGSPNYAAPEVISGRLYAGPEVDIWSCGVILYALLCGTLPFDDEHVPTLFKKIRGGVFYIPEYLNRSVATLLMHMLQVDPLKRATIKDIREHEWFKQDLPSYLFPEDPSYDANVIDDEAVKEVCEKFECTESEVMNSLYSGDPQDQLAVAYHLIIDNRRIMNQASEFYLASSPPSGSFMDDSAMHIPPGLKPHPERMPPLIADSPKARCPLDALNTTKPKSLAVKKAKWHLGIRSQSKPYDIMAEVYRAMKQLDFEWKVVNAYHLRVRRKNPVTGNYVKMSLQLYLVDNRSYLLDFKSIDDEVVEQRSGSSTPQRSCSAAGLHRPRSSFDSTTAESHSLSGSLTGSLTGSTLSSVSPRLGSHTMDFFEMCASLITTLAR
Ribosomal protein S6 kinase alpha-6 (Homo sapiens), sequence (Q9UK32 whole entry): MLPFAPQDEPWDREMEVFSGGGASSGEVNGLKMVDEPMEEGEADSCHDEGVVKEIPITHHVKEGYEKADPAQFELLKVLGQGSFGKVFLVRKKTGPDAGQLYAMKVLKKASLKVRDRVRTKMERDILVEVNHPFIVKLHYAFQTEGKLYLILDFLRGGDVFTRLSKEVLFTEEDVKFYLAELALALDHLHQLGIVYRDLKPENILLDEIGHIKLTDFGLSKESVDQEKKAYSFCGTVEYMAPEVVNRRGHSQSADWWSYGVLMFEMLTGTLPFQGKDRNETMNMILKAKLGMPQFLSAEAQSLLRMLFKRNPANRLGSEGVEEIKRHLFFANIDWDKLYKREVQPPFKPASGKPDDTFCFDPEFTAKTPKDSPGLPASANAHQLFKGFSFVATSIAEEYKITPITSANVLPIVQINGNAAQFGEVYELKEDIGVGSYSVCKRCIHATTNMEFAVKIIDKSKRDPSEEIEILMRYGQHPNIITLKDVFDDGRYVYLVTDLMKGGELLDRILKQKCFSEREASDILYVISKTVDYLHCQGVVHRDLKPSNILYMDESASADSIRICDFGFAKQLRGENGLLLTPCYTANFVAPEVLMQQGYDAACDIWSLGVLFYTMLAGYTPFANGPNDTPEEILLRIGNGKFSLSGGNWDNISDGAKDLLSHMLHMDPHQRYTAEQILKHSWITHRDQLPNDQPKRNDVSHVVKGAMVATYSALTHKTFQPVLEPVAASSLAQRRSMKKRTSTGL
5'-AMP-activated protein kinase catalytic subunit alpha-1 (Homo sapiens), sequence (Q13131 whole entry, looked up): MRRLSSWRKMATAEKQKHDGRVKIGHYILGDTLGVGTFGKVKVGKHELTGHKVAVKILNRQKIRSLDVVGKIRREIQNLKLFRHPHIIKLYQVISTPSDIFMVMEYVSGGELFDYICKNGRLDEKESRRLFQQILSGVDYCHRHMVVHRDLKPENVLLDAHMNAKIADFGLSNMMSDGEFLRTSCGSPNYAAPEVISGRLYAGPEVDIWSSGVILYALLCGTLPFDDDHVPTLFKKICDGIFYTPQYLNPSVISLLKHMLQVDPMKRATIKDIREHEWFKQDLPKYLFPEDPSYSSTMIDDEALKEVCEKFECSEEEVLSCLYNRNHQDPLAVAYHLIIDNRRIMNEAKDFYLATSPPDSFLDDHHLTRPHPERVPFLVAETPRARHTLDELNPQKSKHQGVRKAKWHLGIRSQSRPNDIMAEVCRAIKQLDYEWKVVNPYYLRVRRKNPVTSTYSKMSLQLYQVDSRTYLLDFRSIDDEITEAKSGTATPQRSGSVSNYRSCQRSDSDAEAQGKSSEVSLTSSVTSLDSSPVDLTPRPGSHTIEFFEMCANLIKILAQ

Turning to `c1ccc(-c2n[nH]cc2-c2ccnc(-c3ccc(OCCn4ccnc4)cc3)c2)nc1`, the inhibition in test [1] was 1.74%; in [2], 0.97%; in test [3], 2.43%; in test [4], 0.56%; in [5] it was 0.22%; in test [6], 0.55%. Besides, the inhibition is 2.01% in [7], 0.79% in [8], 3.29% in test [9] and 2.92% in [10].

As for `NC(=O)c1ccc2c(-c3ccnc(NCCCO)n3)c(-c3ccc(F)cc3)nn2c1`, the inhibition in test [1] is 2.84%; in test [2], 2.62%; in [3] it was 2.32%; in test [4], 4.31%; in [5], 1.91%; in test [6], 2.16%. For the same compound, the inhibition in test [7] stood at 1.28%; in [8], 2.28%; in test [9], 7.4%; in test [10] it was 3.45%.

`CC1(C)CC(n2cnc(-c3ccc(F)cc3)c2-c2ccnc(N)n2)CC(C)(C)N1`: the inhibition is 0.95% in test [1]; 1.68% in test [2]; 5.28% in [3]; -3.17% in [4]; -3.03% in [5]; 1.34% in test [6]. In addition, the inhibition is 1.32% in test [7], 0.3% in test [8], 1.1% in [9] and 3.69% in [10].

In the case of `COC(=O)Nc1nc2ccc(Oc3ccc(NC(=O)Nc4cc(C(F)(F)F)ccc4F)cc3)cc2s1`, the inhibition in test [1] was 1.65%; in test [2], 0.33%; in test [3], 0.95%; in [4], -4.85%; in test [5] it was 0.53%; in [6], 1.37%. Besides, the inhibition in test [7] is 1.57%; in [8], -0.71%; in test [9], 0.03%; in [10], 0.72%.

On to `Fc1ccc(Nc2nccc(-c3c(-c4ccc(C(F)(F)F)cc4)nn4ncccc34)n2)cc1F`, for which the inhibition was 0.66% in test [1]; 2.17% in test [2]; 2.25% in test [3]; 0.8% in test [4]; -0.85% in test [5]; 2.84% in test [6]. Further, the inhibition in test [7] came to 1.5%; in [8], 1.79%; in test [9], 0.39%; in [10] it was 1.16%.

On to `O=C(O[C@H]1CN[C@H](C#Cc2cc3ncnc(Nc4ccc5c(cnn5Cc5ccccc5)c4)c3s2)C1)N1CCOCC1`, for which the inhibition was -1.11% in test [1]; -0.09% in [2]; -1.15% in test [3]; -1.55% in [4]; 4.74% in test [5]; -2.07% in test [6]. The inhibition in [7] turned out to be 0.07%; in [8], 1.24%; in test [9], 3.86%; in test [10], 2.29%.

Turning to `CS(=O)(=O)Nc1ccc(-c2ccc3c(NC(=O)C4CC4)n[nH]c3c2)cc1`, the inhibition stood at 3.46% in test [1]; 3.96% in test [2]; 2.95% in test [3]; 0.2% in test [4]; 4.06% in test [5]; 2.22% in test [6]. Further, the inhibition in [7] turned out to be 0.14%; in test [8] it was 3.58%; in [9] it was 6.37%; in test [10], 10.3%.

For `CS(=O)(=O)CCNCc1ccc(-c2ccc3ncnc(Nc4ccc(OCc5ccccc5)cc4)c3c2)o1`, the inhibition in test [1] amounted to 1.11%; in [2] it was 5.01%; in test [3], 2.28%; in test [4], 2.02%; in test [5], 1.93%; in [6] it was 3.54%. The inhibition worked out at 1.87% in test [7], 2.94% in test [8], 3.44% in [9] and 2.07% in [10].

As to `Cc1nnc(-c2cccc(-c3ccc(C(=O)NCC4CC4)cc3)c2)o1`, the inhibition in [1] stood at 2.8%; in test [2], 4.47%; in test [3], 10.8%; in test [4], 2.96%; in test [5], 7.09%; in test [6], 3.56%. In addition, the inhibition in [7] amounted to 7.89%; in test [8], 5.16%; in [9], 6.56%; in [10] it was 0.86%.

As for `OCCCNc1nccc(-c2c(-c3ccc(F)cc3)nn3cc(C(F)(F)F)ccc23)n1`, the inhibition in test [1] is 2.38%; in test [2], 2.5%; in test [3], 1.43%; in test [4], 1.44%; in [5], 5.76%; in test [6], 1.97%. In addition, the inhibition in [7] is 2.06%; in test [8], 2.58%; in test [9], 1.3%; in test [10], -0.71%.

For the compound `Cc1cc(O)cc(C)c1/C=C/c1cncc(C(=O)OC(C)(C)C)c1`, the inhibition is 1.11% in [1]; 1.6% in test [2]; 2.22% in test [3]; 3.61% in [4]; 4.38% in test [5]; 3.8% in test [6]. Besides, the inhibition was 0.63% in test [7], 2.74% in test [8], 3.91% in test [9] and 2.92% in test [10].
